Pf growth 48h = P. falciparum growth inhibition at 48 hours (one generation) | AID 504832 | Potency, µM (series often up to 28.7 µM), inactives show at the highest dose activity change, negative = inhibition, most hits filed as inhibitors | 310,000 compounds, 5.9% hits | P. falciparum luciferase growth in erythrocytes, 48 h
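Luciferase-expressing P. falciparum in infected erythrocytes (2% hematocrit, 0.1% parasitemia final) in RPMI 1640/0.5% Albumax were exposed to compound for 48 hours at 37 C, 5% CO2; growth read as luminescence.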
AmpC inh detg = blocks E. coli AmpC beta-lactamase in detergent assay. AmpC hydrolysis of nitrocefin, absorbance 480 nm, 0.01% Triton. Potency, µM (doses to about 114 µM), without a hit: at the top dose activity change, negative = inhibition, hits mostly inhibitors. P00811. 370,000 compounds, 0.041% hits;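 note: 0% = no-compound wells and -100% = no-enzyme wells; nearly all actives have a fitted effect of over 25% in size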
Target sequence (P00811 whole entry, looked up): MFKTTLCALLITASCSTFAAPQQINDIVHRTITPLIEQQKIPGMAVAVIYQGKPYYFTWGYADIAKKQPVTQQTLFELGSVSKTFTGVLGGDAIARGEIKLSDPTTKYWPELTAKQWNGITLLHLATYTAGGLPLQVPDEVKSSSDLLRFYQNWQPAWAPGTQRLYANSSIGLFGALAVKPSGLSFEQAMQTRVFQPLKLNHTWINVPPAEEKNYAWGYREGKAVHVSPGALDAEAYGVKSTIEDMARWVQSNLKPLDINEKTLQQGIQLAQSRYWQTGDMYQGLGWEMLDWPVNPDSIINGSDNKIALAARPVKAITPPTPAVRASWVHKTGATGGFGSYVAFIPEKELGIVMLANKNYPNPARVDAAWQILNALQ
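20 mM phosphate pH 7.0 + 0.01% (detergent screen) or 0.0001% Triton X-100; 5.3 nM AmpC reagent; cpd preinc 15 min RT; nitrocefin (800 uM stock) to start; A480 q20 s × 4 min; Activity was normalised to no-enzyme and no-compound control wells.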
AMA1-RON2 inh = AMA1-RON2 (P. falciparum) interaction inhibition. AID 720542. 360,000 compounds, 0.2% hits. Potency, µM (highest dose often 58.2 µM), without a hit: top-dose activity change, negative = inhibition, hits mostly inhibitors. AlphaScreen AMA1-biotinylated RON2 peptide binding;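 note: 0% = vehicle wells and -100% = peptide control; nearly all actives have a fitted effect of over 45% in size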
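AMA1 (3D7) with his tag at 25 nM final met compounds first, then biotinylated RON2 peptide at 25 nM; detection used donor plus acceptor beads, 10 µg/mL apiece, read by AlphaScreen after 30 min at room temperature.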
AmpC no deterg = inhibitors of E. coli AmpC beta-lactamase without detergent | AmpC nitrocefin hydrolysis, absorbance 480 nm, 0.0001% Triton | Potency, µM (doses to about 57.1 µM), for the others: at the highest dose activity change, negative = inhibition, hits mostly inhibitors | 330,000 compounds, 0.52% hits | AID 485341;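 note: plate controls were no compound for no effect and no enzyme for full effect; nearly all actives have a fitted effect of over 20% in size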
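AmpC (5.3 nM in the dispensed reagent) in 20 mM phosphate pH 7.0 with 0.01% (detergent screen) or 0.0001% Triton X-100 was preincubated with compounds for 15 min at room temperature. Nitrocefin was then added from an 800 uM solution, and hydrolysis was followed at 480 nm.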
Pf growth 96h = P. falciparum growth inhibition at 96 hours; P. falciparum luciferase reporter growth, 96 h; Potency, µM (titrated, usually from 28.7 µM), for inactives: at the highest dose activity change, negative = inhibition, usual class: inhibitors; 320,000 compounds, 6.9% hits; AID 504834
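Two parasite generations (96 h, 37 C, 5% CO2) of compound exposure in infected erythrocytes (0.05% parasitemia, 2% hematocrit). Luciferase-reporter P. falciparum; decreased luminescence indicates inhibited growth, aimed at apicoplast-acting delayed death.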
HCV inh = blocks hepatitis C virus | Potency, µM (highest dose often 41.8 µM), inactives show at the highest dose activity change, negative = inhibition, hits mostly inhibitors | 340,000 compounds, 3.4% hits | AID 651820 | Huh7.5.1 HCVcc-Cre infection, luciferase reporter, 44 h
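Cells (1,000/well) were plated 4 h before compound, then infected with HCVcc-Cre virus (~0.5 moi). After 44 h further culture, infection was read as luciferase luminescence following a 15 min substrate incubation at room temperature.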
An asterisk follows results filed as active; ? = inconclusive; . = no result given; [ ] = dose if it differs, or a comment. This is a sample that favours compounds with a hit; in the whole collection about 11% have one here. Calls come from the whole dose curve; as a rule, active = well fitted curve in the direction sought with a large enough effect; inconclusive = small, poorly fitted or top-dose-only effect, or another doubt; inactive = no such curve, though single readings can be large; an effect the other way counts as inactive or inconclusive. Unless noted, % is set by controls: 0 for no effect and ±100 for the full control effect; potency is the fitted concentration of half-maximal effect.

SMILES	Pf growth 48h	AmpC inh detg	AMA1-RON2 inh	AmpC no deterg	Pf growth 96h	HCV inh
COc1ccccc1Oc1ccc(N/C=C/C(=O)c2ccc(C)o2)cc1	-7%[5.75 µM]	-9%	?	-47%	15%	22µM*
COCCCNC(=O)c1ccc2c(=O)n(CC3CCCO3)c(=S)[nH]c2c1 (centres undefined)	3%	0%	6%	-11%	1%	11%
CCOc1ccc(NC(=O)CCc2c(C)nc3c(c(C)nn3-c3ccccc3)c2C)cc1	.	-1%	.	.	.	.
COc1ccc(CCNc2ncnc3c2oc2ccccc23)cc1OC	?	1%	-15%	26%	2.9µM*	3.2µM*
CC1=C(C(=O)N2CCCC(N3CCN(c4cccc(C(F)(F)F)c4)CC3)C2)OCCO1 (centres undefined)	-17%	0%	7%	148%	13µM*	-18%
Cc1nn(Cc2ccccc2)c2sc(C(=O)N3CCN(Cc4ccc5c(c4)OCO5)CC3)cc12	10µM*	4%	?	.	?	?
Cc1nc(CSc2nsc(/C=C/N(C)C)c2C#N)cs1	?	0%	-11%	20µM*	9.3µM*	3%
CCC[C@@H](CN1CCC[C@H]1CN1C(N)=NC[C@H]1CC(C)C)N1C[C@@H]([C@H](C)CC)N(CCCC2CCCC2)C1=N	.	.	9%	33%	.	2.8µM*
CCOc1ccc(-n2c(=O)c3sc4ccccc4c3n(Cc3ccc(F)cc3)c2=O)cc1	.	8%	.	.	.	.
Cc1oc2ncn(C)c(=O)c2c1C(=O)N(C)c1ccccc1F	.	3%	.	.	.	.
Cc1cc(C)c(S(=O)(=O)ON2C(=O)c3ccccc3C2=O)cc1C	34%	50µM*	-6%	-36%	44%	-1%
COc1cc(Br)cc2cc(C(=O)OC3CCN(C)CC3)c(=O)oc12	.	.	?	.	.	2%
Cc1c(C(=O)N2CCCC2)oc2c1-c1nn(CC(=O)NCc3ccccc3Br)cc1CC2	.	-1%	.	.	.	.
Cc1nc2nc(-c3ccc(Cl)cc3Cl)nn2c(C)c1CCC(=O)Nc1ccc(F)cc1	.	-1%	.	.	.	.
CCCCCn1nc(C(=O)N2CCc3ccccc32)c2ccccc2c1=O	10µM*	0%	-2%	25%	?	?
Cc1cc(Nc2ccc(F)c(F)c2)nc(-c2ccccc2O)n1	?	5%	0%	-40%	?	?
COc1ccc(CCNC(=O)CC(c2ccccc2)c2cc(C)ccc2O)cc1OC (centres undefined)	?	-6%	-7%	-12%	1%	10µM*
COc1cccc(C(=O)Nc2cnc(NC(=O)c3ccco3)cc2C)c1	12%	-13%	-9%	-13%	5.2µM*	-9%
O=C(Nc1ccc(Nc2ccncc2)cc1)c1ccc(Nc2ccnc3ccc([N+](=O)[O-])cc23)cc1	0.093µM*	-13%	1%	-14%	0.093µM*	15%
NC(CC(=O)O)c1ccc(Br)cc1 (centres undefined)	3%	-13%	-1%	-9%	9.3µM*	14%
Cc1c(N=Cc2c(O)n(Cc3ccco3)c(=O)c3ccccc23)c(=O)n(-c2ccccc2)n1C	12µM*	?	-5%	32%	17%	?
CN(C)CCCNC(=O)/C(=C\c1ccc(-c2ccc(Br)cc2)o1)NC(=O)c1ccccc1	10µM*	?	-21%	245%	?	?
Cc1ccc(S(=O)(=O)N(C)c2ccc(OCC(=O)Nc3nc(-c4ccccc4)cs3)cc2)cc1	?	-9%	9%	2µM*	?	?
CCC(CC)C(=O)c1c[nH]c(C(=O)NCc2cccnc2)c1	-10%	-17%	-3%	-25%	59%	-10%
CCOc1cc2[nH]c(=O)n(Cc3ccc(C(=O)N4CCN(c5cccc(Cl)c5)CC4)cc3)c(=O)c2cc1OCC	.	-4%	.	.	.	.
SMILES	Pf growth 48h	AmpC inh detg	AMA1-RON2 inh	AmpC no deterg	Pf growth 96h	HCV inh
CSc1nnc(C)c(=O)[nH]1	-18%	?	-2%	2%	15µM*	30%
Cc1ccc(NC(=O)CCn2cccc2)cc1F	.	?	-9%	-14%	.	-3%
COc1cc(NC(=S)NC(=O)c2ccccc2F)ccc1NC(=O)c1cccs1	29%[5.75 µM]	-7%	56%	13%	0%	?
OCC1(CCOc2ccccc2)CCN(C2Cc3ccccc3C2)CC1	8.3µM*	13%	13%	3%	?	-2%
CC(C)C[C@H]1CNC(=S)N1CC1CCCN1C[C@H](Cc1ccc(O)cc1)N1C[C@H](Cc2ccccc2)N(CC2CCCCCC2)C1=S (some centres undefined)	.	.	6%	.	.	7.9µM*
FC(F)(F)c1cccc(OCCN2CCN(Cc3ccccc3)CC2)c1	12%	-12%	-9%	21%	10µM*	29%
COc1ccccc1NC(=O)C1=C(C)Nc2c(C(=O)Nc3ccc(F)cc3)cnn2C1c1cccc([N+](=O)[O-])c1 (centres undefined)	.	-6%	.	.	.	.
Cc1ccc(-c2nc(CS(=O)CC(=O)NCCCN3CC(C)CC(C)C3)c(C)o2)cc1 (centres undefined)	.	-17%	-1%	56%	?	?
COc1ccc(-c2cc(N)n(S(=O)(=O)c3ccc(F)cc3)n2)cc1OC	.	-1%	-2%	-1%	22%	10µM*
CC(=O)c1cc(-c2ccccc2)n(CC(=O)Nc2ccc(C)c(C)c2)c1C	9%	2%	1%[11.6 µM]	11µM*	?	-13%
CC(OC(=O)c1c2c(nc3ccccc13)/C(=C\c1ccc3c(c1)OCO3)CCC2)C(=O)Nc1ccc(S(N)(=O)=O)cc1 (centres undefined)	?	?	-6%	-34%	?	?
Cc1ccccc1C(=O)Nc1ccc(S(=O)(=O)N2CC(C)OC(C)C2)cc1 (centres undefined)	-13%	-8%	0%	-16%	0%	?
O=C(NCc1noc2ccccc12)Nc1ccc(F)cc1F	.	0%	.	.	.	.
CCOc1ccc(/C=C/C2=Cc3c(sc(NC(=O)CSc4n[nH]c(N)n4)c3C#N)C(C)(C)C2)cc1	10µM*	-4%	19%	-46%	8.3µM*	?
Cc1cc(/C=N/n2cnnc2)c(C)n1-c1ccc(OCc2ccc(Cl)cc2)cc1	.	-7%	-16%	40%	12µM*	7.9µM*
Cc1nnc(NC(=O)CSCc2cc(=O)c3cc(Cl)ccc3[nH]2)s1	.	2%	.	.	.	.
COc1ccccc1NS(=O)(=O)c1cc(NC(=O)c2cccs2)ccc1N1CCCCC1	?	0%	-7%	-37%	3.7µM*	7%
COCCn1c(C)cc(O)c(C(c2ccccc2)N2CCN(c3ccccc3)CC2)c1=O (centres undefined)	.	10%	.	.	.	.

From PubChem BioAssay
